TRb SRC2 PPI: TRbeta-SRC2 interaction inhibition; P10828; TRbeta-SRC2 peptide binding, fluorescence polarization; receptor liganded with 1 µM T3; Potency, µM (top dose mostly 106 µM), for the others: top-dose activity change, negative = inhibition, hits mostly inhibitors; 280,000 compounds, 0.065% hits; active = well fitted inhibition curve with a large enough effect; inconclusive = small, poorly fitted or top-dose-only effect, or effect the other way;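 note: potency is the fitted concentration of half-maximal effect; plate controls were bound peptide for no effect and peptide without receptor for full effect; nearly all actives have a fitted effect of over 50% in size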
Target sequence (P10828 whole entry, looked up): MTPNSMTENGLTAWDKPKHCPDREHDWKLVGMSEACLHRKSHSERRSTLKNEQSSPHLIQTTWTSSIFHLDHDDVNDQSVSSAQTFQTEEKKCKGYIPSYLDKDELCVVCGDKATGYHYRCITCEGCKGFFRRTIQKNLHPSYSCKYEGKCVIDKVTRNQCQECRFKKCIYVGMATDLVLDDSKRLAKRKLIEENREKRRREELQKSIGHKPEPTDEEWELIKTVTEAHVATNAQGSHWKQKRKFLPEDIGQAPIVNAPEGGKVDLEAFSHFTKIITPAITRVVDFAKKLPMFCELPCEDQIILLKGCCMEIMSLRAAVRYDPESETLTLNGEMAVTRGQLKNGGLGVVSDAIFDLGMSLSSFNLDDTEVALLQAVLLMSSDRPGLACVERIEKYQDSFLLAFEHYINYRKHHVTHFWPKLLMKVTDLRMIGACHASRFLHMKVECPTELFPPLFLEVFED
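Each compound concentration gave % activity, normalized to unbound and bound Texas Red SRC2 controls, from polarization read after 5 hr ambient incubation with T3-loaded human TRb LBD.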
TR SRC2 fluor cs: alters Texas Red total fluorescence, flagging assay interference; 280,000 compounds, 0.29% hits; Potency, µM (titrated, usually from 106 µM), for the others: top-dose fluorescence change, negative = quenching; TRb/SRC2 Texas Red total fluorescence interference; active = well fitted curve in either direction with a large enough effect; inconclusive = small, poorly fitted or top-dose-only effect; note: potency is the fitted concentration of half-maximal effect; % is set by controls: 0 for no effect and ±100 for the full control effect
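Flags fluorescent or light-absorbing compounds by total fluorescence, S + 2P, at 555 nm excitation and 632 nm emission. Mixture: 20 nM Texas Red SRC2 peptide, 0.6 uM human TRb LBD, 1 uM T3, 5% DMSO; compound exposure 5 h at ambient temperature.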
RGS12 GoLoco inh: blocks human Gai1 binding to RGS12 GoLoco peptide, red readout; P63096; Gai1:RGS12 GoLoco peptide FP, rhodamine, 10 min; Potency, µM (doses to about 61.6 µM), without a hit: top-dose activity, negative = inhibition, most hits filed as inhibitors; 230,000 compounds, 0.44% hits; AID 880; active = well fitted inhibition curve with a large enough effect, not every such curve was filed as active; inactive = no such curve, though single readings can be large or run the other way; note: potency is the fitted concentration of half-maximal effect; % is set by controls: 0 for no effect and ±100 for the full control effect; nearly all actives have a fitted effect of over 30% in size
Target sequence (P63096 whole entry, looked up): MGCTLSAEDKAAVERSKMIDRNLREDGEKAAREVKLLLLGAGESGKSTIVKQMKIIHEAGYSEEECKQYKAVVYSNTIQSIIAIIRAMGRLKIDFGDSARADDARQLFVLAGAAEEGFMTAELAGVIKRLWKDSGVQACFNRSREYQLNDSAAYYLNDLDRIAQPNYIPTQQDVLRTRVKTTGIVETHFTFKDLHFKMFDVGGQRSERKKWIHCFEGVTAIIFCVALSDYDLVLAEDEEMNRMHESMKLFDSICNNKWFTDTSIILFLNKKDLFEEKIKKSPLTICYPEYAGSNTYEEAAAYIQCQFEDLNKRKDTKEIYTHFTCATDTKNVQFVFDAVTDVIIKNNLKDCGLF
MLL CXXC-DNA inh: blocks binding of human MLL CXXC domain to DNA | Q03164 | Potency, µM (titrated, usually from 115 µM), for the others: at the highest dose activity change, negative = inhibition, actives largely listed as inhibitors | 290,000 compounds, 0.037% hits | MLL-CXXC / FITC-HOXA9 DNA fluorescence polarization; active = well fitted inhibition curve with a large enough effect in the polarisation, with a control signal flat, not every such curve was filed as active; inconclusive = small, poorly fitted or top-dose-only effect, or effect the other way, or a change in a side signal; inactive = no such curve, though single readings can be large or run the other way; the % refers to the polarisation; note: potency is the fitted concentration of half-maximal effect
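Fluorescence polarization: 7 uM MLL-CXXC (stock) preincubated 5 min with compounds, then 50 nM fluorescein-HOX-A9 DNA (stock) added; 30 min ambient. Buffer 50 mM Tris-HCl pH 7.5, 50 mM NaCl, 1 mM DTT, 0.05% BSA.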
Menin-MLL FL inh: displaces fluorescein MLL peptide from human menin. FP activity change, % at 61.4 µM. Fluorescence polarization, fluorescein-MLL peptide displacement from menin. 290,000 tested, under 10 active; active = well fitted curve in the direction sought with a large enough effect in the polarisation, not every such curve was filed as active; inconclusive = small, poorly fitted or top-dose-only effect, or effect the other way, or a change in a side signal; inactive = no such curve, though single readings can be large or run the other way; the % refers to the polarisation; note: % of control where 0% means no effect
Menin-MLL TR inh: displaces Texas Red mutant MLL peptide from human menin; AID 1768; Potency, µM (titrated, usually from 61.6 µM), for inactives: at the highest dose FP activity change, negative = inhibition, hits mostly inhibitors; 270,000 compounds, 0.23% hits; Menin + Texas Red MLL mutant peptide, fluorescence polarization; O00255; active = well fitted inhibition curve with a large enough effect in the polarisation, with a control signal flat, not every such curve was filed as active; inconclusive = small, poorly fitted or top-dose-only effect, or effect the other way, or a change in a side signal; inactive = no such curve, though single readings can be large or run the other way; the % refers to the polarisation; note: potency is the fitted concentration of half-maximal effect; % of control where 0% means no effect
Starred values were filed as active, the others as inactive; ? = inconclusive; nt = no result shown; [ ] = remark or other dose. A selection: hits, their analogues and other compounds. The true share with any hit is near 0.5%.

SMILES | TRb SRC2 PPI | TR SRC2 fluor cs | RGS12 GoLoco inh | MLL CXXC-DNA inh | Menin-MLL FL inh | Menin-MLL TR inh
CCn1c(CSc2nnc3ccccn23)nc2cc(C(=O)O)ccc21 | 7.94µM* | 39.8µM*[fluorescent] | 4.47µM* | ? | ? | ?
CC/C=C/CCCCCCCCCCOC(C)=O | -1.2%[201 µM] | -0.1%[201 µM] | nt | nt | nt | nt
Nc1ccc(N2CCCCCC2)cc1 | 44.7µM* | 24.8% | -9.9% | -1.5% | 3.4 | ?
N#Cc1sc2nc(-c3cccs3)cc(-c3ccc(Cl)cc3)c2c1N | 0.3% | 2.6% | 10.5% | -9.7% | ? | 25.1µM*
O=C(Nc1ccc(Br)cc1)N1CCC(CN2CCCC2)CC1 | ? | 44.7µM*[quencher] | nt | nt | nt | nt
Cn1nnnc1SCCCNCc1cccc(OCc2ccc(F)cc2)c1 | -26.2% | 0.891µM*[quencher] | nt | nt | nt | nt
O=C1C=CC(=O)c2c(O)c(Cl)c(Cl)c(O)c21 | -5.6% | ? | 0.355µM* | nt | ? | ?
Cc1ccc(-c2cc3ncc4c(n3n2)-c2cc(F)ccc2OC4)cc1 | -5.5% | 25.1µM*[quencher] | nt | nt | nt | nt
COc1cccc(Nc2nc(-c3cccc(N4C(=O)c5ccccc5C4=O)c3)cs2)c1 | 3.4% | -0.1% | 1.8% | 32.7% | 1.6 | 14.1µM*
COC(=O)c1ccc(C2C=C(c3ccc(Cl)cc3)Nc3nc4ccccc4n32)cc1 (centres undefined) | -26.6% | 0.141µM*[quencher] | nt | nt | nt | nt
COc1ccccc1Nc1cc(C)nc2nc(-c3ccccc3)nn12 | -3.7% | -2.8% | nt | nt | nt | nt
O=C(O)C12CC3(C(=O)O)CC(C(=O)O)(CC(C(=O)O)(C1)C3=O)C2=O | nt | nt | -4.0%[14.2 µM] | nt | nt | nt
Cc1nc2c(c(=O)[nH]1)CSCC2 | 4.8% | -16.3% | nt | nt | -1.2 | 6.0%
Cc1cc(NC(=O)Cn2c(=O)nc(-c3ccccc3F)c3cc(Cl)ccc32)ccc1Br | -26.4%[53 µM] | 0.0355µM*[quencher] | nt | nt | nt | nt
CC(C)(C)C1CCC(OC(=O)C[N+]2(C)CCCC2)CC1 (centres undefined) | 2.3% | 0.1% | 7.08µM* | -0.7% | 3.9 | 13.2%
Cn1nc(C(=O)NCc2ccccc2Cl)c2c1-c1ccccc1S(=O)(=O)C2 | -28.5% | 100µM*[quencher] | nt | -11.7% | nt | nt
Brc1ccc(Br)c(Br)c1 | 3.7%[201 µM] | -4.3%[201 µM] | nt | nt | nt | nt
CCn1c(CSc2nnc(-c3ccncc3)n2CCOC)nc2cc(C(=O)O)ccc21 | 12.6µM* | 50.1µM*[fluorescent] | 11.2µM* | -0.9% | -15.1 | ?
C[N+]1(CC(=O)OCCCc2ccccc2)CCOCC1 | -10.3% | -7.0% | 12.6µM* | -2.4% | -1.0 | -15.2%
O=C1c2ccccc2C(=O)c2c1cccc2N1CCCC1 | 7.2% | 0.3% | 78.3% | 6.2% | -0.7 | -28.7%
Cc1[nH]c2ccccc2c1/C=C/c1cc[n+](C)cc1 | -1.0% | -7.5% | 2.82µM* | ? | ? | 12.9%
CC1(C)CC(Nc2ccc(Nc3ccccc3)cc2)CC(C)(C)N1 | -1.3% | -4.2% | -1.4%[14.2 µM] | -2.8% | 2.5 | 20µM*
CN(c1ccc(OCC(=O)OCC(=O)Nc2ccc(Br)cc2)cc1)S(=O)(=O)c1cccs1 | -3.9% | -1.6% | 10.7% | 5.3% | 4.0 | ?
C#C[C@]1(O)CC[C@H]2[C@H]3CCc4cc(O)ccc4[C@@H]3CC[C@@]21C | -0.9% | -1.0% | nt | nt | ? | 3.7%
COC(=O)N1C2CC(=O)O[C@@H]3c4cc5c(cc4[C@]1(C)[C@@]3(Br)c1ccccc12)OCO5 | -5.8%[11.2 µM] | -1.0%[11.2 µM] | 6.6%[14.2 µM] | nt | 4.8[11.7 µM] | 7.5%[11.7 µM]
SMILES | TRb SRC2 PPI | TR SRC2 fluor cs | RGS12 GoLoco inh | MLL CXXC-DNA inh | Menin-MLL FL inh | Menin-MLL TR inh
CCN(CC)c1ccc(C(=C2C=CC(=[N+](CC)Cc3cccc(S(=O)(=O)[O-])c3)C=C2)c2ccc(N(CC)Cc3cccc(S(=O)(=O)O)c3)cc2)cc1 | 11.2µM* | 11.2µM*[fluorescent] | nt | nt | ? | ?
O=[N+]([O-])c1cccc(C2=N[C@@H](Cc3ccccc3)CO2)c1 | 0.4% | ? | 5.8%[88.7 µM] | nt | -1.2[94.6 µM] | 0.5%[94.6 µM]
Nc1nc(SCC(=O)c2cccc([N+](=O)[O-])c2)n[nH]1 | -5.0% | -10.9% | -6.2% | -2.3% | 0.3 | 4.9%
NC(=S)NNC(N)=S | 10.6%[201 µM] | 5.0%[201 µM] | -5.7% | nt | nt | nt
Nc1ncc(N=Nc2cc(C(=O)O)ccc2Cl)s1 | 19.1% | 70.8µM*[quencher] | -2.3% | -6.8% | 11.7 | nt
Fc1ccc(-c2cc(-c3ccc(F)cc3)c3c(n2)-c2cc(F)ccc2OC3)cc1 | -3.2% | 17.8µM*[quencher] | nt | nt | nt | nt
COc1ccc(S(=O)(=O)NCc2ccc3c(c2)cc(C)n3C)cc1 | -23.5% | ? | -19.8% | -8.5% | -14.3 | -13.3%[11.7 µM]
COc1cccc(CNc2nccn(-c3cc(C)cc(C)c3)c2=O)c1 | 5.8% | -2.1% | nt | nt | nt | nt
COC(=O)c1c(NC(=O)Cc2coc3cc(C)ccc23)sc2c1CCC2 | 20.3%[53 µM] | 3.55µM*[quencher] | nt | nt | nt | nt
Oc1ccc(N=Cc2ccc(O)c(O)c2)cc1 | 1.2% | -7.2% | 15.8µM* | -22.0% | 4.1 | ?
COc1ccc(NC(=O)c2cc(=O)[nH]c3ccccc23)cc1 | nt | nt | nt | -3.1% | -10.2 | -13.6%
CCOc1ccc(NC(=O)C2CCN(C(=O)N3CC(C)Oc4ccc(Cl)cc43)CC2)cc1 (centres undefined) | -15.5% | 100µM*[quencher] | nt | nt | nt | nt
CC(N)COC(=O)C(CCCCN)NC(=O)Cc1c(-c2ccc3ccccc3c2)[nH]c2c1ccc1ccccc12 (centres undefined) | 9.0% | -15.1% | nt | nt | -1.4 | 1.6%
Cc1cccc(-c2cc(C(=O)Nc3ccc4c(c3)OCCO4)c3ccccc3n2)c1 | -13.5% | 2.5% | -8.4% | 12.6% | 5.0 | 1.5%
CCOC(=O)c1c(C)oc2nc(C)nc(NCCCN3CCN(c4cccc(C)c4)C(C)C3)c12 (centres undefined) | -9.5% | 44.7µM*[quencher] | nt | nt | nt | nt
CC(=O)/C(=N/Nc1ccccc1)Sc1nnc(CCc2ccccc2)n1-c1ccccc1 | ? | 0.355µM*[quencher] | 4.5% | 26.9% | -0.4 | -9.5%
O=C(NC1CCCCC1)N1CCN(C2CCCCC2)CC1 | -4.0% | 1.8% | 5.7% | 4.5% | 0.4 | -6.5%
COc1ccc2c(c1)OC(=O)CC2c1ccc2c(c1)OCO2 (centres undefined) | -1.1% | -1.8% | -2.4%[88.7 µM] | nt | -4.2[94.6 µM] | ?
COC(=O)c1ccc(I)cc1S(=O)(=O)NC(=O)Nc1nc(C)nc(OC)n1 | -1.8%[201 µM] | 0.6%[201 µM] | nt | nt | nt | nt
C[C@@]12CCC(=O)C=C1CC[C@H]1C2[C@@H](O)C[C@]2(C)[C@@H]1CC[C@@]2(O)C(=O)CO (some centres undefined) | nt | nt | 19.1%[14.2 µM] | nt | nt | nt
CCOC(=O)c1c(Nc2ccc(OCC)cc2)nnc(-c2ccccc2)c1-c1ccccc1 | 10.6% | -3.2% | nt | nt | nt | nt

Bioassay records as filed in PubChem.
